This passage reports log2 fold change results from the supplement of paper PMC10849652.

Targets with a hit are over-represented here; the source holds about 7,900 in all. About 0.6% of all pairs of compound and target were hits.

Chain of UniProt P42229 (P42229 whole entry, looked up): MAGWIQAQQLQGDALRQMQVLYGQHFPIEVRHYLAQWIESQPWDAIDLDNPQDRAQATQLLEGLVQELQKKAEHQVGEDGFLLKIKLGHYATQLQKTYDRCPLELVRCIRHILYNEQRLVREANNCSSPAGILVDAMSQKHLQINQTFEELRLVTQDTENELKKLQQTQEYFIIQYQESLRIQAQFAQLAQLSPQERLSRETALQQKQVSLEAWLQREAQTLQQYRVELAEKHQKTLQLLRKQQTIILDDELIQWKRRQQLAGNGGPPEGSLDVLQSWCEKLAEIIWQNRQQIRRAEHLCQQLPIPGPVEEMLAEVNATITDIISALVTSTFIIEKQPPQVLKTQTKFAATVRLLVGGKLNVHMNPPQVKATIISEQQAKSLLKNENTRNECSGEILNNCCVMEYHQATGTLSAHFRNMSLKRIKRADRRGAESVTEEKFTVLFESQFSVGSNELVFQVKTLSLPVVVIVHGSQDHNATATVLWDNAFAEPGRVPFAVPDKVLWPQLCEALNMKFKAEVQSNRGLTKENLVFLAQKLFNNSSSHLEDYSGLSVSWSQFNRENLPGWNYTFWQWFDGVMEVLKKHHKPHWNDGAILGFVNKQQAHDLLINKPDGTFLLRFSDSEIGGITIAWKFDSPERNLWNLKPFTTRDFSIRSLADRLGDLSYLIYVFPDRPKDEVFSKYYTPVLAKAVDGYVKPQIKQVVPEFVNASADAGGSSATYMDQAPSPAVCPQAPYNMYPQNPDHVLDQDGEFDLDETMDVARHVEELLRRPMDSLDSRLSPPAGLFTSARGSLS
Chain of UniProt Q16594 (Q16594 whole entry, looked up): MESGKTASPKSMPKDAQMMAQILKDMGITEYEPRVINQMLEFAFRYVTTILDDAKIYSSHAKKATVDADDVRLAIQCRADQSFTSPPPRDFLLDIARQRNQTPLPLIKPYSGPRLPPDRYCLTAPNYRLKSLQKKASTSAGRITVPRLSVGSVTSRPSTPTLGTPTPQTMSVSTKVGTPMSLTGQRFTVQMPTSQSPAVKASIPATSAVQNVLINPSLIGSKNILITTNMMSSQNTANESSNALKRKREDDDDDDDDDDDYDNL
Chain of UniProt O15198 (O15198 whole entry, looked up): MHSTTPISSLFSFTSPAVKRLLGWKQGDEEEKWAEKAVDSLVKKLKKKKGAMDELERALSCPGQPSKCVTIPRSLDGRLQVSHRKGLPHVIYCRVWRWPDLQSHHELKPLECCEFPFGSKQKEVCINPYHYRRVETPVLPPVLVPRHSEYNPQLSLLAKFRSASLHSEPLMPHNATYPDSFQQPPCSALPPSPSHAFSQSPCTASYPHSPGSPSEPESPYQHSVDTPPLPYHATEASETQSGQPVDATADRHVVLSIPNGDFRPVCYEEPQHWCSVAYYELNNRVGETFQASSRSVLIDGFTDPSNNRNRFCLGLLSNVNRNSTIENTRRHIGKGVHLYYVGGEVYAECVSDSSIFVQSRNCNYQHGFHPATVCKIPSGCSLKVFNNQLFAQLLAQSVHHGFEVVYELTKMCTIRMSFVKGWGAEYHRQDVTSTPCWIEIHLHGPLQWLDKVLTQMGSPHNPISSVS
Chain of UniProt Q9UHB9 (Q9UHB9 whole entry, looked up): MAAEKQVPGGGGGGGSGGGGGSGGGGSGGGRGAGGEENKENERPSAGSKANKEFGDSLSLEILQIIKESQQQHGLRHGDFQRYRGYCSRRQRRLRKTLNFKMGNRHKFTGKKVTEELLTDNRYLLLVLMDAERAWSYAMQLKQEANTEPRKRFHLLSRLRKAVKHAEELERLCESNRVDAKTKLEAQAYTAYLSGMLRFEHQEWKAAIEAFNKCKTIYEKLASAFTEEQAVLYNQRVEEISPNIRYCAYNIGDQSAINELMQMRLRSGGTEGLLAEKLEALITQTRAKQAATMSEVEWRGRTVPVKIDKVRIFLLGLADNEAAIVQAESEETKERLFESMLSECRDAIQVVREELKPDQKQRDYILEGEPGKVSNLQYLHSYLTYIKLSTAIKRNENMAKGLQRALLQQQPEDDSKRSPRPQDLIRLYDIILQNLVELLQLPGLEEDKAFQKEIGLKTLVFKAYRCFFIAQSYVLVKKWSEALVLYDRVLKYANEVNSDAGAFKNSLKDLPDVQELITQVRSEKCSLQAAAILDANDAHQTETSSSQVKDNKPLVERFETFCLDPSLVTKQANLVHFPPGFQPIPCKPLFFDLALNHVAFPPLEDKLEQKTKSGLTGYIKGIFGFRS
Chain of UniProt Q9NQZ5 (Q9NQZ5 whole entry, looked up): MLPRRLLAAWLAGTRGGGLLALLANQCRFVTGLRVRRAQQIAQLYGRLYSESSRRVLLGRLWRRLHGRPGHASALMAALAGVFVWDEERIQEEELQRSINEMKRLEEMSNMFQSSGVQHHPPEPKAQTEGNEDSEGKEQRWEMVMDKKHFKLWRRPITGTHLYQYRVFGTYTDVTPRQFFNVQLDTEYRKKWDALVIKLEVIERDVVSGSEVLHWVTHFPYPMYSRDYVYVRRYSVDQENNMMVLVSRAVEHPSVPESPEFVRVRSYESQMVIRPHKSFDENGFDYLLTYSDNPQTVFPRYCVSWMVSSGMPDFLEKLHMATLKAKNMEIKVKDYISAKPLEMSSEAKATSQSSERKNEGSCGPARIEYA
Chain of UniProt Q02447 (Q02447 whole entry, looked up): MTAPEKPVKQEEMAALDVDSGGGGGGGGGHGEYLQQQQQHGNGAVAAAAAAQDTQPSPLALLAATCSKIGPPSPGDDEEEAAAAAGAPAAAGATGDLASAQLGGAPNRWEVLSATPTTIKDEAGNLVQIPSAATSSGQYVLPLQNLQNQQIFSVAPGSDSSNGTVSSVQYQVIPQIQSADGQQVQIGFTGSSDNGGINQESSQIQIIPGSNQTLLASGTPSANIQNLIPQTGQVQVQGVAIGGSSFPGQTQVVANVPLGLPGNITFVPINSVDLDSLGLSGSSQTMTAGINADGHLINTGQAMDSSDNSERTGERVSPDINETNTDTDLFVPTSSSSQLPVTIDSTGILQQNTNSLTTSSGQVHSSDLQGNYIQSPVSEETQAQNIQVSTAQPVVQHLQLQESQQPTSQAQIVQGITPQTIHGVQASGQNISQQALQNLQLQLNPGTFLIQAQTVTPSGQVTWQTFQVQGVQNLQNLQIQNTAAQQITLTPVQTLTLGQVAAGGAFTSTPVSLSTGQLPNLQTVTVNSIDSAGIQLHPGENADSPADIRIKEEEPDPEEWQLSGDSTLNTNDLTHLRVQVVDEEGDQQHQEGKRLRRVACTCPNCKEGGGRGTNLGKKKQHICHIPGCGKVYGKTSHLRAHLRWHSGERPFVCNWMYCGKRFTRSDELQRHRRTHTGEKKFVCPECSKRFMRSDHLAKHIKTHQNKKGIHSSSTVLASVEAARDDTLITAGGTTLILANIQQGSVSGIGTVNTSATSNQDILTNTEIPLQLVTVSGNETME
Chain of UniProt P63165 (P63165 whole entry, looked up): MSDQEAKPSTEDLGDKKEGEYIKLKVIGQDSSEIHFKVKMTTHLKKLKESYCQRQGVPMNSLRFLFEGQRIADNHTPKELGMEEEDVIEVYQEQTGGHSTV
Chain of UniProt Q7L7X3 (Q7L7X3 whole entry, looked up): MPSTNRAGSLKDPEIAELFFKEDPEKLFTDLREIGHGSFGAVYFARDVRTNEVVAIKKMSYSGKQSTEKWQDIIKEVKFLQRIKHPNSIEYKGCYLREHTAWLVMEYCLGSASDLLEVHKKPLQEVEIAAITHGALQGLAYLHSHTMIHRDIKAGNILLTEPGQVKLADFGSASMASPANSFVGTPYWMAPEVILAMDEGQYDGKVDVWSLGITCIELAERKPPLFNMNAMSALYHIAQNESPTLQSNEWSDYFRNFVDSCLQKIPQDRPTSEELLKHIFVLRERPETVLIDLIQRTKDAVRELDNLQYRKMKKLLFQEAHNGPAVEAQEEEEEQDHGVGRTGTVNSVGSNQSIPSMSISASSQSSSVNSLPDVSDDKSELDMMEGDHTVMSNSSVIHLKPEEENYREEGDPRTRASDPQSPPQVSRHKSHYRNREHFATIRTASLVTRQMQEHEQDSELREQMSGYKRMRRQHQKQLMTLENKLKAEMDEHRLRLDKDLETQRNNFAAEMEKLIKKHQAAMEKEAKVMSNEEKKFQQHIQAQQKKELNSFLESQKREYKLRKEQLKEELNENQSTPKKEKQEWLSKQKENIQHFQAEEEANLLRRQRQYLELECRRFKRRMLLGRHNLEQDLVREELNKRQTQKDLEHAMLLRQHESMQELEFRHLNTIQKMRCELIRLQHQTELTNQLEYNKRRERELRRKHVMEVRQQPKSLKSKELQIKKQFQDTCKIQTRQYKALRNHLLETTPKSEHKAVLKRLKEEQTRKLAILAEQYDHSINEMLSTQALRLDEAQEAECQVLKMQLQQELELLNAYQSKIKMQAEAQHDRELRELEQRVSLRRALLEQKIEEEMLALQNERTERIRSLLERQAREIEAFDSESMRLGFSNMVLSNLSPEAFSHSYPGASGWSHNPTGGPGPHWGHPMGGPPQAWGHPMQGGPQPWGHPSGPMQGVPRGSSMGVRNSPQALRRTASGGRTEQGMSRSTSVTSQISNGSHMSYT
Chain of UniProt P84103 (P84103 whole entry, looked up): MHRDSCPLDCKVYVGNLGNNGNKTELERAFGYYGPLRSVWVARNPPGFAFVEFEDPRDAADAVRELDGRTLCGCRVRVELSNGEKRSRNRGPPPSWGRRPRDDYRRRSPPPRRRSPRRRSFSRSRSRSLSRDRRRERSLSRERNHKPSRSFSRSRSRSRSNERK
Chain of UniProt Q8NEF9 (Q8NEF9 whole entry, looked up): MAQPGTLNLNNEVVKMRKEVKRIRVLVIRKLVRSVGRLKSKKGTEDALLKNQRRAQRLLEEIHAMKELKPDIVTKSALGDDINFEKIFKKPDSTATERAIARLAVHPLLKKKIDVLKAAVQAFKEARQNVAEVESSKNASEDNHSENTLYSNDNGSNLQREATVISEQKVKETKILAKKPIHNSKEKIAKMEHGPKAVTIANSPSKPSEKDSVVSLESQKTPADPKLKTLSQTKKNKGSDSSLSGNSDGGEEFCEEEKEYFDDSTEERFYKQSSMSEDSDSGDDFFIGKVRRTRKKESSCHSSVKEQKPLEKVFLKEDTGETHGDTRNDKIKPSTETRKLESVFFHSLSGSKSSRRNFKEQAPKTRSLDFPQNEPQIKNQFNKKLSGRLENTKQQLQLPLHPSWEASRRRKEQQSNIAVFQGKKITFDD

Compound in one assay: Cc1cc(Nc2cc(CN3CCOCC3)c3nc(C)c(Cc4ccc(Cl)cc4F)n3n2)n[nH]1 [gandotinib]
In words: log2 fold change, soluble protein after heating vs DMSO (PISA); higher = thermal stabilisation; K562 cells, 10 uM, 30 min; active = over 0.2 and 3.5 SD of the protein, either way, in both replicates (recomputed). The method in brief:
(§1)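 Soluble protein was defined as the supernatant after 21,000xg for 90 min. It came from K562 cells at 2×10^6 cells/mL given 10 μM compound for 30 min, heated in aliquots for 3 min across 48°C-58°C, pooled, and extracted in PBS with 0.5% NP-40 at 4°C, and was quantified by TMTpro 16plex LC-MS/MS with equalised channel sums. Thermal stability against control samples, from duplicates, is reported as log2 fold change.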
For SNRNP27 (UniProt Q8WVK2), the log2 fold change is 0.013 (inactive).

Turning to SRP68 (UniProt Q9UHB9), the log2 fold change is -0.064 (inactive).

In the case of SP3 (UniProt Q02447), the log2 fold change was 0.086 (inactive).

With TLK2 isoform 2 (UniProt Q86UE8), the log2 fold change was 0.165 (inactive).

STAT6 (UniProt P42226): the log2 fold change is -0.269 (inactive).

Turning to SLC38A9 (UniProt Q8NBW4), the log2 fold change was -0.018 (inactive).

For the target STAM2 (UniProt O75886), the log2 fold change is -0.126 (inactive).

As for SLC30A7 (UniProt Q8NEW0), the log2 fold change was -0.348 (active).

Turning to STARD7 (UniProt Q9NQZ5), the log2 fold change was -0.168 (inactive).

As for SUMO1 (UniProt P63165), the log2 fold change is 0.064 (inactive).

For the target STAT5A (UniProt P42229), the log2 fold change was -0.033 (inactive).

With SRPRA (UniProt P08240), the log2 fold change was -0.042 (inactive).

TBC1D15 isoform 3 (UniProt Q8TC07): the log2 fold change is -0.191 (inactive).

Consider TFRC (UniProt P02786), for which the log2 fold change was -0.011 (inactive).

On to SRSF7 (UniProt Q16629), for which the log2 fold change was 0.319 (inactive).

With TAMM41 isoform 3 (UniProt Q96BW9), the log2 fold change was -0.04 (inactive).

As to STK38 (UniProt Q15208), the log2 fold change is -0.024 (inactive).

Turning to SLC6A6 (UniProt P31641), the log2 fold change is -0.049 (inactive).

In the case of TBC1D23 (UniProt Q9NUY8), the log2 fold change was -0.205 (inactive).

In the case of SMAD9 (UniProt O15198), the log2 fold change is -0.197 (inactive).

As for SRSF3 (UniProt P84103), the log2 fold change was 0.247 (inactive).

Consider TBCD (UniProt Q9BTW9), for which the log2 fold change is -0.104 (inactive).

Consider TECR (UniProt Q9NZ01), for which the log2 fold change is -0.344 (active).

Regarding STK39 (UniProt Q9UEW8), the log2 fold change is -0.038 (inactive).

As for TAF9 (UniProt Q16594), the log2 fold change is -0.047 (inactive).

As for SUPT16H (UniProt Q9Y5B9), the log2 fold change was -0.024 (inactive).

SRFBP1 (UniProt Q8NEF9): the log2 fold change is 0.083 (inactive).

SLC9A6 isoform 2 (UniProt Q92581): the log2 fold change is -0.105 (inactive).

Consider SNX11 (UniProt Q9Y5W9), for which the log2 fold change was -0.378 (inactive).

In the case of SREK1 isoform 2 (UniProt Q8WXA9), the log2 fold change was 0.014 (inactive).

For the target SMAD2 (UniProt Q15796), the log2 fold change was 0.045 (inactive).

With TBC1D5 isoform 2 (UniProt Q92609), the log2 fold change is -0.255 (inactive).

For the target SLC25A36 (UniProt Q96CQ1), the log2 fold change is 0.313 (inactive).

Consider SLC7A6 (UniProt Q92536), for which the log2 fold change is -0.114 (inactive).

In the case of SUGP1 (UniProt Q8IWZ8), the log2 fold change is -0.077 (inactive).

As for TAOK1 (UniProt Q7L7X3), the log2 fold change was -0.029 (inactive).

On to STXBP5 (UniProt Q5T5C0), for which the log2 fold change is -0.029 (inactive).

SURF1 (UniProt Q15526): the log2 fold change was -0.066 (inactive).

Compound in a further assay: Cc1cc(Nc2cc(N3CCN(C)CC3)nc(Sc3ccc(NC(=O)C4CC4)cc3)n2)n[nH]1 [tozasertib]
Described as above. Put shortly: as §1
Regarding SNRNP27 (UniProt Q8WVK2), the log2 fold change is -0.084 (inactive).

For the target SRP68 (UniProt Q9UHB9), the log2 fold change was 0.054 (inactive).

In the case of SP3 (UniProt Q02447), the log2 fold change is 0.032 (inactive).

Turning to TLK2 isoform 2 (UniProt Q86UE8), the log2 fold change was -0.047 (inactive).

Consider STAT6 (UniProt P42226), for which the log2 fold change was 0.171 (inactive).

In the case of SLC38A9 (UniProt Q8NBW4), the log2 fold change was 0.001 (inactive).

On to STAM2 (UniProt O75886), for which the log2 fold change was 0.054 (inactive).

For the target SLC30A7 (UniProt Q8NEW0), the log2 fold change is -0.05 (inactive).

Take STARD7 (UniProt Q9NQZ5): the log2 fold change was -0.024 (inactive).

Consider SUMO1 (UniProt P63165), for which the log2 fold change was 0 (inactive).

As for STAT5A (UniProt P42229), the log2 fold change was 0.119 (inactive).

For the target SRPRA (UniProt P08240), the log2 fold change was -0.009 (inactive).

On to TBC1D15 isoform 3 (UniProt Q8TC07), for which the log2 fold change is 0.061 (inactive).

Regarding TFRC (UniProt P02786), the log2 fold change is -0.01 (inactive).

In the case of SRSF7 (UniProt Q16629), the log2 fold change is -0.005 (inactive).

As to TAMM41 isoform 3 (UniProt Q96BW9), the log2 fold change is -0.036 (inactive).

For STK38 (UniProt Q15208), the log2 fold change was 0.065 (inactive).

In the case of SLC6A6 (UniProt P31641), the log2 fold change is -0.091 (inactive).

TBC1D23 (UniProt Q9NUY8): the log2 fold change was -0.042 (inactive).

For the target SMAD9 (UniProt O15198), the log2 fold change is -0.069 (inactive).

Turning to SRSF3 (UniProt P84103), the log2 fold change is -0.027 (inactive).

Consider TBCD (UniProt Q9BTW9), for which the log2 fold change is 0.041 (inactive).

As to TECR (UniProt Q9NZ01), the log2 fold change is -0.031 (inactive).

STK39 (UniProt Q9UEW8): the log2 fold change is -0.049 (inactive).

With TAF9 (UniProt Q16594), the log2 fold change was -0.034 (inactive).

Take SUPT16H (UniProt Q9Y5B9): the log2 fold change is 0.234 (inactive).

Turning to SRFBP1 (UniProt Q8NEF9), the log2 fold change was 0.055 (inactive).

Consider SLC9A6 isoform 2 (UniProt Q92581), for which the log2 fold change was -0.024 (inactive).

In the case of SNX11 (UniProt Q9Y5W9), the log2 fold change was -0.001 (inactive).

On to SREK1 isoform 2 (UniProt Q8WXA9), for which the log2 fold change was 0.003 (inactive).

As to SMAD2 (UniProt Q15796), the log2 fold change was 0.086 (inactive).

With TBC1D5 isoform 2 (UniProt Q92609), the log2 fold change is 0.007 (inactive).

Turning to SLC25A36 (UniProt Q96CQ1), the log2 fold change is -0.059 (inactive).

In the case of SLC7A6 (UniProt Q92536), the log2 fold change was -0.006 (inactive).

In the case of SUGP1 (UniProt Q8IWZ8), the log2 fold change was 0.042 (inactive).

In the case of TAOK1 (UniProt Q7L7X3), the log2 fold change is -0.027 (inactive).

For the target STXBP5 (UniProt Q5T5C0), the log2 fold change was 0.017 (inactive).

Turning to SURF1 (UniProt Q15526), the log2 fold change is 0.016 (inactive).
